The list is not random: actives were taken first. Their share in the collection is about 19%.
Pf growth 96h – Primary qHTS for delayed death inhibitors of the malarial parasite plastid, 96 hour incubation; 320,000 compounds, 6.9% hits; P. falciparum luciferase reporter growth, 96 h; Potency, µM (series often up to 28.7 µM), inactives show at the top dose activity change, negative = inhibition, most hits filed as inhibitors; AID 504834, 2011; note: potency is the fitted concentration of half-maximal effect; % is set by controls: 0 for no effect and ±100 for the full control effect
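Delayed-death screen, second-generation endpoint: infected erythrocytes, 2% hematocrit, 0.05% parasitemia final; 96 hours at 37 C, 5% CO2; luciferase detection reagent; luminescence decrease equals reduced growth.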
SARS PLP yeast – qHTS of Yeast-based Assay for SARS-CoV PLP; S. cerevisiae expressing SARS-CoV PLpro, growth rescue; AID 485353, 2010; Potency, µM (highest dose often 32.9 µM), for the others: at the top dose activity, positive = growth rescue, most hits filed as activators; 330,000 compounds, 0.19% hits; calls by dose curve; note: potency is the fitted concentration of half-maximal effect; 0% is about no effect; nearly all actives have a fitted effect of over 55% in size
CHX counter – Cycloheximide Counterscreen for Small Molecule Inhibitors of Shiga Toxin; cell reporter, cycloheximide protein synthesis inhibition counterscreen; max response, %; 300,000 compounds, 12% hits; in the data active = max response mostly above about 13%, no sharp cut-off; inactive = mostly below about 14%; note: read at 38.3 µM for the half of the compounds with a filed dose; 0% is about no effect
AMA1-RON2 inh – qHTS for Inhibitors of AMA1-RON; Towards Development of Antimalarial Drug Lead: Primary Screen | Plasmodium falciparum AMA1 (3D7) - RON2 peptide interaction | AlphaScreen AMA1-biotinylated RON2 peptide binding | Potency, µM (doses to about 58.2 µM), for the others: at the highest dose activity change, negative = inhibition, hits mostly inhibitors | 360,000 compounds, 0.2% hits;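 note: potency is the fitted concentration of half-maximal effect; 0% = vehicle wells and -100% = peptide control; nearly all actives have a fitted effect of over 45% in size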
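AMA1 (3D7) with his tag at 25 nM final met compounds first, then biotinylated RON2 peptide at 25 nM; detection used donor plus acceptor beads, 10 µg/mL apiece, read by AlphaScreen after 30 min at room temperature.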
Shiga inhibitor – A qHTS for Small Molecule Inhibitors of Shiga Toxin; Vero cells, Shiga toxin protein synthesis inhibition reporter; inhibition, % at 38.7 µM; 290,000 compounds, 9.2% hits; AID 2315, 2010; in the data active = inhibition mostly above about 28%, no sharp cut-off; inactive = mostly below about 43%; note: 0% is about no effect
Pf growth 48h – Primary qHTS for delayed death inhibitors of the malarial parasite plastid, 48 hour incubation. Potency, µM (series often up to 28.7 µM), for the others: at the highest dose activity change, negative = inhibition, hits mostly inhibitors. P. falciparum luciferase growth in erythrocytes, 48 h. 310,000 compounds, 5.9% hits; note: potency is the fitted concentration of half-maximal effect; % is set by controls: 0 for no effect and ±100 for the full control effect
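Parasite viability was followed by luminescence of a genomically integrated firefly luciferase. Cultures held 0.1% parasitemia at 2% hematocrit (final), incubated under 5% CO2 at 37 C.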
Active calls of the source: *; i = inactive; ? = inconclusive; / = no result given. Unless noted, calls come from the whole dose curve; as a rule, active = well fitted curve in the direction sought with a large enough effect; inconclusive = small, poorly fitted or top-dose-only effect, or another doubt; inactive = no such curve, though single readings can be large; an effect the other way counts as inactive or inconclusive.

SMILES	Pf growth 96h	SARS PLP yeast	CHX counter	AMA1-RON2 inh	Shiga inhibitor	Pf growth 48h
CCCCNC(=O)c1onc(CS(=O)(=O)c2ccccn2)c1C(=O)NCCCC	15µM*	5%	/	1%	/	?
COCCn1c(SCC(=O)N2CCCC2)nc2c(c1=O)SCC2	/	/	/	-8%	/	/
COc1ccc(NC(=O)C(=O)NCCC2CCCCN2S(=O)(=O)c2ccccc2)cc1 (centres undefined)	?	-8%	/	-15%	/	-30%
CN(C)c1ccc(N=Nc2ccc(S(N)(=O)=O)cc2)cc1	-25%	2%	52*	-17%	89*	51%
O=[N+]([O-])c1cccc(-c2ccc(CN3CCCCC3)o2)c1	5%	1%	3	-7%	/	6%
O=C(O)c1ccc(-c2nc(-c3ccc(Cl)cc3Cl)cs2)cc1	225%	-6%	34*	?	77*	244%
Cc1cc(NC(=O)CSc2nnnn2-c2ccccc2C)no1	?	-1%	17	84%	13	?
Cc1ccc(S(=O)(=O)NCCNc2ccc([N+](=O)[O-])cc2C(F)(F)F)cc1	4.1µM*	-39%	-1	2%	-12	10µM*
CCCn1nnc(NC(=O)c2ccc([N+](=O)[O-])cc2Cl)n1	-17%	-1%	24*	9%	62*	91%
CSc1sc(C(=O)N(C)C)c2c1S(=O)(=O)N(C)c1ccccc1-2	-1%	1%	-1	-7%	9	-8%
OC12CCCCC1C(c1ccc3c(c1)OCO3)N(Cc1cccc(F)c1)CC2 (centres undefined)	-14%	-3%	-5	-8%	-12	-80%
CCOc1ccccc1NC1=C(Cl)C(=O)N(c2ccccc2)C1=O	?	-11%	-1	-24%	16	-7%
Cc1ccc(CCC(=O)Nc2cc(Cl)ccc2Cl)o1	0%	-6%	-3	12%	9	8%
C=CCNC(=O)c1ccc(-c2nc(-c3ccccc3)cs2)cc1	?	-1%	33*	-9%	51*	-91%
COc1cccc(CN(C(=O)/C=C/c2ccc(Cl)cc2)C2CCS(=O)(=O)C2)c1 (centres undefined)	i	1%	-5	6%	-7	?
O=c1c(-c2ccccc2)nc(-c2ccccc2)cn1O	34%	?	21*	5%	19	32%
CC(C)[C@H](NC(=O)c1ccccc1)C(=O)OCC(=O)Nc1ncc(Cl)cc1Cl	/	7%	/	-6%	/	/
CC(C)Nc1nc(NC(N)=S)nc(NC(C)(C)C)n1	-21%	-1%	-4	15%	-12	-9%
CC1(C)CC(=O)C(C=NCC(O)c2ccccc2)=C(O)C1 (centres undefined)	7.4µM*	3%	5	-3%	-8	5%
CCC(C)(C)NC(=O)C1CCN(c2nc(OC)nc(OC)n2)CC1	?	1%	-5	-12%	-7	-7%
CCc1ccc(NC2=NCC(=O)N2c2ccc3c(c2)OCCO3)cc1	/	-9%	-4	-7%	2	-7%
CC(C)NC(=O)C1CCN(C(=O)c2cc3sccc3n2Cc2ccc(F)cc2)CC1	/	4%	6	9%	-12	/
O=[N+]([O-])c1ccc(N/N=C/c2ccc(OCc3cccc4ccccc34)cc2)nc1	7.4µM*	-10%	18*	-6%	33	?
O=C(NC(=S)Nc1ccc2[nH]c(=O)[nH]c2c1)c1ccccc1[N+](=O)[O-]	?	1%	46*	60%	48*	26%
Oc1[nH]c2ccccc2c1N=Nc1ccccc1F	?	12%	21*	1%	125*	241%
SMILES	Pf growth 96h	SARS PLP yeast	CHX counter	AMA1-RON2 inh	Shiga inhibitor	Pf growth 48h
COc1cc(NC(=O)c2cccs2)ccc1NC(=O)c1ccco1	12%	-3%	40*	8%	127*	44%
CC1=[N+](CC(=O)c2ccccc2)CCn2cccc21	25%	0%	34*	2%	58*	?
Cc1ccc(C)n1NC(=O)c1ccccc1O	9.3µM*	-3%	3	31%	36	?
CC(=O)NC1C(=O)N=C(SCC(=O)NC2CCCCC2)NC1=O (centres undefined)	?	8%	22*	16%	57*	29%
N#CCC(=O)Nc1ccc(C(=O)OCC(=O)NC2CCCCCC2)cc1	?	-4%	/	3%	/	?
Cc1ccc(S(=O)(=O)N2CCCCC2)cc1NC(=O)c1cc2ccccc2o1	?	4%	/	11%	/	?
CCCCCCSc1nnc2[nH]c(=O)cc(N)n12	5.2µM*	9%	-1	1%	-1	?
COc1ccc(NC(=O)C2CC(c3ccccc3Cl)=NO2)cc1 (centres undefined)	-24%	-5%	14*	-9%	30	36%
CC1(c2ccncc2)Nc2ccccc2-c2nc3ccccc3n21 (centres undefined)	2.6µM*	-11%	16*	10%	29	3.3µM*
COC(=O)CN1C(=O)N/C(=C/c2ccc(C)o2)C1=O	10µM*	1%	-2	3%	4	-1%
CN(C)CCCN(C(=O)c1ccc2c(c1)OCCO2)c1nc2ccc(Cl)cc2s1	12µM*	-1%	15*	/	36	10µM*
COc1ccc(C(=O)NC(=S)Nc2ccccc2[N+](=O)[O-])cc1OC	-7%	0%	-1	15%	5	-2%
O=C(Nc1ccccc1C(=O)NCCc1ccccc1)c1ccco1	/	-6%	37*	1%	44	48%
COc1cc(N)c2ncsc2c1	/	/	/	-2%	/	/
Cc1ccnc(NC(=O)CC(NC(=O)c2ccccc2Cl)c2ccccc2)c1 (centres undefined)	292%	0%	/	6%	/	133%
Cc1ccccc1-c1nnn(Cc2ccc(F)cc2Cl)n1	8%	-1%	18	89%	24*	54%
CC(=O)c1sc(NCCOc2ccc(C)cc2)nc1C	1%	0%	28*	-5%	60*	38%
COc1ccc(/C=N/NC(=O)c2ccoc2C)cc1CN1CCN(c2ccc(F)cc2)CC1	?	0%	45*	-3%	51*	9.3µM*
COc1ccc(OCCOc2ccc(/C=C3\C(=N)N4N=C(C)SC4=NC3=O)cc2)cc1	15%	0%	/	30%	/	3%
